Compound activity: PubChem BioAssay, Buhrlage Lab, Dana-Farber Cancer Institute and Novartis Institutes for BioMedical Research (Cambridge, Mass)
USP17 block: inhibitors of human USP17 deubiquitinase | purified USP17, Ub-rhodamine cleavage fluorescence, 3 h | Ubiquitin carboxyl-terminal hydrolase 17-like protein 5 (Homo sapiens), A8MUK1 | AID 1645855, 2021 | inhibition, % at 50 µM | 47,000 compounds, 6.5% hits
USP10 block: inhibitors of human USP10 deubiquitinase; Ubiquitin carboxyl-terminal hydrolase 10 (Homo sapiens), Q14694; purified USP10, Ub-rhodamine fluorescence, 60 min; inhibition, % at 20 µM; 47,000 compounds, 1.1% hits
USP7 block: inhibitors of human USP7 deubiquitinase; purified USP7, Ub-rhodamine cleavage fluorescence; 47,000 compounds, 0.3% hits; inhibition, % at 20 µM
USP30 inh: inhibitors of human USP30 deubiquitinase; purified USP30, Ub-rhodamine cleavage fluorescence; Ubiquitin carboxyl-terminal hydrolase 30 (Homo sapiens), Q70CQ3; AID 1645860, 2021; 47,000 compounds, 5.3% hits; inhibition, % at 25 µM
USP28 inh: inhibitors of human USP28 deubiquitinase; Ubiquitin carboxyl-terminal hydrolase 28 (Homo sapiens), Q96RU2; purified USP28, Ub-rhodamine cleavage fluorescence, 30 min; inhibition, % at 25 µM; 47,000 compounds, 3% hits
USP8 inh: inhibitors of human USP8 deubiquitinase; Ubiquitin carboxyl-terminal hydrolase 8 (Homo sapiens), P40818; purified USP8, Ub-rhodamine cleavage fluorescence, 30 min; inhibition, % at 20 µM; 47,000 compounds, 4.2% hits
Numbers without * were called inactive. The list is not random: actives were taken first. Their share in the collection is about 13%. Cut-off read from the data, not from the text of the source: active = inhibition above about 30%; inactive = the rest.

What do the screens show for `Cc1ccccc1NC(=O)C1CCN(S(=O)(=O)c2ccc3c(c2)OCCCO3)CC1`?
USP17 block: 69*; USP10 block: 4; USP7 block: 0; USP30 inh: 74*; USP28 inh: 14; USP8 inh: 7

What do the screens show for `O=C(NCCN1CCOCC1)c1[nH]nc2c1CCc1ccccc1-2`?
USP17 block: -3; USP10 block: 1; USP7 block: -1; USP30 inh: -1; USP28 inh: 17; USP8 inh: -3

What do the screens show for `Cc1nc(C)c(CC(=O)N2CCC([C@@H]3NC(=O)N[C@H]4OCC[C@H]43)CC2)c(=O)[nH]1`?
USP17 block: 6; USP10 block: 4; USP7 block: 3; USP30 inh: 8; USP28 inh: 0; USP8 inh: 17

How did O=C(CSc1nc(C2CC2)n(-c2ccccc2)n1)Nc1ccc2[nH]c(=O)[nH]c2c1 do in these assays?
USP17 block: 21; USP10 block: 0; USP7 block: 2; USP30 inh: -292; USP28 inh: 15; USP8 inh: -45

What do the screens show for `CC(=O)NS(=O)(=O)c1ccc(NC(=O)/C=C/c2cn(-c3ccccc3)nc2-c2ccccc2)cc1`?
USP17 block: 25; USP10 block: 63*; USP7 block: 41*; USP30 inh: -28; USP28 inh: 25; USP8 inh: 65*

Results for Cc1ccc(C2N3CC4(C)CN2CC(c2ccccc2)(C3)C4=O)cc1 (centres undefined) ?
USP17 block: 19; USP10 block: 4; USP7 block: 1; USP30 inh: 34*; USP28 inh: 11; USP8 inh: 5

Results for Fc1ccc(-c2nsc3c(N4CCCC4)ncnc23)cc1 ?
USP17 block: 32*; USP10 block: -1; USP7 block: 2; USP30 inh: 19; USP28 inh: 2; USP8 inh: 0

Results for CCN(CC)c1ccc2nnc(CCC(=O)N3CCCC3)n2n1 ?
USP17 block: 0; USP10 block: 0; USP7 block: 1; USP30 inh: -5; USP28 inh: 4; USP8 inh: 7

What do the screens show for `CCOc1ccc2c(c1)c(=O)c(C(=O)c1ccccc1)cn2CC(=O)Nc1ccccc1`?
USP17 block: 60*; USP10 block: 29; USP7 block: 27; USP30 inh: -22; USP28 inh: -3; USP8 inh: 43*

How did CCOc1cc(-c2cc3n(c(=N)c2C#N)CCc2cc4c(cc2-3)OCO4)ccc1OC do in these assays?
USP17 block: -132; USP10 block: -5; USP7 block: -132; USP30 inh: inactive; USP28 inh: -149; USP8 inh: -91

What do the screens show for `Cc1sc2nc(SCC(=O)Nc3cccc(F)c3)n(Cc3ccco3)c(=O)c2c1C`?
USP17 block: 10; USP10 block: 0; USP7 block: 3; USP30 inh: -16; USP28 inh: 10; USP8 inh: 4

What do the screens show for `Cc1cc(C)n(-c2ccc(C(=O)Nc3cccc(Cl)c3C)nn2)n1`?
USP17 block: 16; USP10 block: -9; USP7 block: -1; USP30 inh: 1; USP28 inh: -8; USP8 inh: -11

What do the screens show for `CCC1Cc2c(nc(N)c3c(N)nc(N4CCCCC4)c(C#N)c23)O1` (centres undefined)?
USP17 block: 24; USP10 block: -10; USP7 block: -14; USP30 inh: -223; USP28 inh: -29; USP8 inh: 77*

How did CC(O)CN(CC(C)O)c1ncnc2c1sc1nc(-c3ccco3)c3c(c12)CC(C)(C)OC3 (centres undefined) do in these assays?
USP17 block: -29; USP10 block: -4; USP7 block: 0; USP30 inh: -76; USP28 inh: -5; USP8 inh: -6

How did O=C(N[C@@H](Cc1ccccc1)c1nc2ccccc2[nH]1)c1ccncc1 do in these assays?
USP17 block: 24; USP10 block: -2; USP7 block: 1; USP30 inh: -9; USP28 inh: 5; USP8 inh: 10

How did COc1cccc(-n2c(=O)[nH]c3c(C(N)=O)nc(C4CCCCC4)nc32)c1 do in these assays?
USP17 block: -27; USP10 block: -8; USP7 block: -14; USP30 inh: -202; USP28 inh: -35; USP8 inh: 10

How did Cc1cnnn1-c1ccc(C(=O)Nc2ccc(Cl)cc2)cc1 do in these assays?
USP17 block: 45*; USP10 block: 5; USP7 block: 4; USP30 inh: 58*; USP28 inh: 50*; USP8 inh: 5

What do the screens show for `O=[N+]([O-])c1ccc(NCC2COc3ccccc3O2)c(S(=O)(=O)N2CCCC2)c1` (centres undefined)?
USP17 block: -78; USP10 block: -2; USP7 block: 3; USP30 inh: -102; USP28 inh: -22; USP8 inh: -45

What do the screens show for `O=C(c1cnc2ccc(F)cc2c1S(=O)(=O)c1cccc(F)c1)N1CCCCC1`?
USP17 block: -29; USP10 block: -5; USP7 block: -9; USP30 inh: -57; USP28 inh: -23; USP8 inh: -15

What do the screens show for `O=C(CCc1nnc2n(Cc3ccc(Cl)cc3)c(=O)c3ccccc3n12)N1CCN(c2ccccn2)CC1`?
USP17 block: 52*; USP10 block: 6; USP7 block: -1; USP30 inh: 83*; USP28 inh: 62*; USP8 inh: 5

What do the screens show for `O=C1[C@H]2Cc3c([nH]c4ccccc34)C(c3cccc4ccccc34)N2C(=O)CN1C1CCCC1` (some centres undefined)?
USP17 block: -22; USP10 block: -7; USP7 block: -6; USP30 inh: -61; USP28 inh: -30; USP8 inh: 2

How did O=C(Cn1ncc2c(=O)oc3ccccc3c21)NCc1ccc2c(c1)OCO2 do in these assays?
USP17 block: 28; USP10 block: 17; USP7 block: 15; USP30 inh: -9; USP28 inh: 2; USP8 inh: 42*

Results for COc1ccc(CC(=O)Nc2cccc(-c3nc4ncccc4o3)c2)cc1OC ?
USP17 block: -26; USP10 block: -1; USP7 block: 3; USP30 inh: 0; USP28 inh: 55*; USP8 inh: 6

How did O=C(Nc1ccc(F)cc1Cl)c1cnc(N2CCN(c3ccccn3)CC2)c2ccccc12 do in these assays?
USP17 block: -11; USP10 block: 5; USP7 block: 7; USP30 inh: -1; USP28 inh: -1; USP8 inh: 1

How did Cc1ccc(S(=O)(=O)N[C@H](C(=O)N2CCC(C(=O)NC3(C(=O)O)CCCCC3)CC2)C(C)C)cc1 do in these assays?
USP17 block: -1; USP10 block: -1; USP7 block: 2; USP30 inh: -4; USP28 inh: -4; USP8 inh: 2

What do the screens show for `O=C(NCCc1nc2ccccc2n1Cc1ccccc1F)c1ccc(Cl)cc1`?
USP17 block: 10; USP10 block: 30*; USP7 block: -2; USP30 inh: 30; USP28 inh: 3; USP8 inh: 17

What do the screens show for `Cc1ccccc1CN1C[C@@H]2c3nc(NCC4CC4)ncc3CS(=O)(=O)[C@@H]2C1`?
USP17 block: -22; USP10 block: -8; USP7 block: -20; USP30 inh: -68; USP28 inh: -38; USP8 inh: 35*
